From article PMC7826789 (International Journal of Molecular Sciences, 2021) come the findings set out here.

The structures appear in SMILES notation.

For the first experiment, the system named is PDGFRB.
On to `Cn1ccc2ncnc(Oc3ccc(NC(=O)Nc4ccccc4)cc3)c21` [TPKI-69], for which the Kinases covered entry is “PDGFRB”. For the compound `CNS(=O)(=O)c1ccc(N(C)C)c(Nc2ncnc3cc(OC)c(OC)cc23)c1` [GSK114], the Kinases covered entry was “PDGFRB”.

`Cc1ccc(NC(=O)Nc2ccccc2F)cc1-c1ccc(C(=O)Nc2ccncc2)cc1` [GSK1398477]: the Kinases covered entry is “PDGFRB”. The same measure, in the same setting: the value for `O=C(Nc1ccccc1)Nc1cccc(Oc2ccc3nccn3n2)c1` [TPKI-39] was “PDGFRB”. Take `COc1cc2c(cc1OC)C(=C(Nc1ccccc1)c1cccc(CN)c1)C(=O)N2` [BIBF0846CL]: the Kinases covered entry is “PDGFRB”. Same read-out and setting: the entry for `COc1cc2ncn(-c3cc(O[C@H](C)c4ccccc4Cl)c(C(N)=O)s3)c2cc1OC` [GSK237701A] is “PDGFRB”.

In a further experiment the test system is PI4KB.
Take `NS(=O)(=O)c1cccc(-c2ccc3nccc(-c4cccc(S(N)(=O)=O)c4)c3c2)c1` [GW867253]: the Kinases covered result is “PI4KB”. As to `COc1ccc(-c2cc3c(C)nc(N)nc3n([C@H]3CC[C@H](OCCO)CC3)c2=O)cn1` [PFE-PKIS 29], the Kinases covered result is “PI4KB”. Still for that read-out and setting: the entry for `COc1ccc(-c2cc3c(C)nc(N)nc3n([C@H]3CC[C@H](O)CC3)c2=O)cn1` [PFE-PKIS 40] is “PI4KB”.

A further experiment deals with PIK3C2G.
As to `CN(C)C(=O)/C(C#N)=C/c1ccc(-c2nc3cnc4[nH]ccc4c3n2C2CCCCC2)o1` [FM-381], the Kinases covered result is given as “PIK3C2G”. `COc1ccc(-c2cc3c(C)nc(N)nc3n([C@H]3CC[C@H](OCCO)CC3)c2=O)cn1` [PFE-PKIS 29]: the Kinases covered entry was “PIK3C2G”.

With `COc1ccc(-c2cc3c(C)nc(N)nc3n([C@H]3CC[C@H](O)CC3)c2=O)cn1` [PFE-PKIS 40], the Kinases covered result is recorded as “PIK3C2G”.

For another experiment, the system named is PIK3CB.
Consider `COc1ccc(-c2cc3c(C)nc(N)nc3n([C@H]3CC[C@H](OCCO)CC3)c2=O)cn1` [PFE-PKIS 29], for which the Kinases covered result is recorded as “PIK3CB”.

Consider `Cc1c(Cn2c(C)c(C)n3c(=O)cc(N4CCOCC4)nc23)cccc1C(F)(F)F` [GSK2328680], for which the Kinases covered result is recorded as “PIK3CB”. On the same count and under the same terms, the entry for `Cc1c(Cn2c(C)nn3c(=O)cc(N4CCO[C@H](C)C4)nc23)cccc1C(F)(F)F` [GSK2373690] is “PIK3CB”. As to `COc1ccc(-c2cc3c(C)nc(N)nc3n([C@H]3CC[C@H](O)CC3)c2=O)cn1` [PFE-PKIS 40], the Kinases covered entry is “PIK3CB”. For `Cc1c(Cn2ccn3c(=O)nc(N4CCOCC4)cc23)cccc1C(F)(F)F` [GSK2336394], the Kinases covered entry is on record as “PIK3CB”.

The test system of another experiment is PIK3CD.
In the case of `COc1ncc(-c2cc(-c3ncc(CN4C[C@@H](C)O[C@@H](C)C4)o3)c3cn[nH]c3c2)cc1NS(C)(=O)=O` [GSK2292767], the Kinases covered result was “PIK3CD”.

Regarding `CC(C)N1CCN(Cc2cnc(-c3cc(-c4cccc5[nH]ccc45)cc4[nH]ncc34)o2)CC1` [GSK2269557], the Kinases covered entry was “PIK3CD”. On the same count and under the same terms, the entry for `COc1ccc(-c2cc3c(C)nc(N)nc3n([C@H]3CC[C@H](OCCO)CC3)c2=O)cn1` [PFE-PKIS 29] is “PIK3CD”. The same measure, in the same setting: the value for `COc1ccc(-c2cc3c(C)nc(N)nc3n([C@H]3CC[C@H](O)CC3)c2=O)cn1` [PFE-PKIS 40] was “PIK3CD”.

The subject of a further experiment is PIK3CG.
As for `NS(=O)(=O)c1cccc(-c2ccc3nccc(-c4cccc(S(N)(=O)=O)c4)c3c2)c1` [GW867253], the Kinases covered result was “PIK3CG”. The same measure, in the same setting: the value for `CC(C)N1CC(=O)N(C)c2cnc(Nc3cccc(S(=O)(=O)CCN4CCOCC4)c3)nc21` [BI00009348] was “PIK3CG”; that for `Cc1c(Cn2c(C)nn3c(=O)cc(N4CCO[C@H](C)C4)nc23)cccc1C(F)(F)F` [GSK2373690] was “PIK3CG”. On the same count and under the same terms, the entry for `COc1ccc(-c2cc3c(C)nc(N)nc3n([C@H]3CC[C@H](O)CC3)c2=O)cn1` [PFE-PKIS 40] is “PIK3CG”; for `CC(C)C(=O)N[C@@H]1CCN(C(=O)Nc2nc3c(s2)-c2nc(-c4ccccc4Cl)ncc2CC3)C1` [BI00047804] it is “PIK3CG”.
